Screening results as filed in PubChem BioAssay.
Sm TGR block: S. mansoni TGR enzyme inhibition; Q962Y6; purified TGR, DTNB reduction, TNB absorbance 405 nm; Potency, µM (top dose mostly 114 µM), inactives show top-dose activity change, negative = inhibition, most hits filed as inhibitors; actives 3% (n = 360,000); note: potency is the fitted concentration of half-maximal effect; nearly all actives have a fitted effect of over 60% in size
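First, TGR (20 nM dispensed) and NADPH were mixed with compound. Second, a 15 min room-temperature incubation followed. Third, further NADPH and then DTNB were added to start the reaction. Finally, TNB absorbance was monitored kinetically.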
HCMV antiviral: human cytomegalovirus inhibition; HFF cells, HCMV-luciferase reporter, 72 h; hits give low values; activity change, negative = inhibition, % at 57.5 µM; actives 4.5% (n = 410,000); AID 1259415; in the data active = activity change below about -60%; inconclusive = no clear call, values can overlap the other calls; inactive = above about -39%
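HFF cells seeded 16 h at 37C, treated with compounds, infected with luciferase-reporter HCMV at MOI 1 PFU/cell; luciferase read at 72 h post infection, normalized to buffer-only and Salinomycin controls.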
FMDV inh: blocks foot and mouth disease virus. Potency, µM (series often up to 57.9 µM), for inactives: at the top dose activity change, negative = inhibition, usual class: inhibitors. actives 1.2% (n = 410,000). FMDV antiviral cell-based qHTS; calls by dose curve; tested in HEK293T cells; note: read-out not given here; potency is the fitted concentration of half-maximal effect; nearly all actives have a fitted effect of over 45% in size
VACV mCherry inh: inhibitors of vaccinia virus infection (mCherry reporter signal); Vaccinia virus mCherry reporter infection, fluorescence; Potency, µM (titrated, usually from 36.5 µM), inactives show top-dose activity change, negative = inhibition, hits mostly inhibitors; actives 0.63% (n = 310,000); calls by dose curve; tested in A549 cells; note: potency is the fitted concentration of half-maximal effect; nearly all actives have a fitted effect of over 35% in size
Vaccinia Venus: inhibitors of vaccinia virus (Venus reporter); Vaccinia virus Venus reporter expression, fluorescence; Potency, µM (top dose mostly 36.5 µM), inactives show top-dose activity change, negative = inhibition, hits mostly inhibitors; actives 0.46% (n = 330,000); calls by dose curve; tested in A549 cells; note: potency is the fitted concentration of half-maximal effect; nearly all actives have a fitted effect of over 30% in size
HCV inh: HCV inhibition; Huh7.5.1 HCVcc-Cre infection, luciferase reporter, 44 h; Potency, µM (top dose mostly 41.8 µM), without a hit: at the highest dose activity change, negative = inhibition, hits mostly inhibitors; actives 3.4% (n = 340,000); AID 651820; note: potency is the fitted concentration of half-maximal effect
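1,000 cells/well; 4 h culture; + compound; + HCVcc-Cre (~0.5 moi); 44 h; luciferase substrate, RT 15 min; read 15 sec.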
Numbers without * were called inactive; i = inactive; ? = inconclusive; · = not tested or not shown; + = active, no number; ! = a repeat was not active; [ ] = dose if it differs, or a comment. Sampled rows, rich in hits. Any-hit rate of the full collection: about 9.3%. Unless noted, calls come from the whole dose curve; as a rule, active = well fitted curve in the direction sought with a large enough effect; inconclusive = small, poorly fitted or top-dose-only effect, or another doubt; inactive = no such curve, though single readings can be large; an effect the other way counts as inactive or inconclusive. % is set by controls: 0 for no effect and ±100 for the full control effect.

SMILES	Sm TGR block	HCMV antiviral	FMDV inh	VACV mCherry inh	Vaccinia Venus	HCV inh
CCCC(=O)OCCNc1cc(SCc2ccco2)c2nonc2c1[N+](=O)[O-]	14µM*	16	0%	10µM*	?	9%
Cc1nn(C)c(C)c1CN(C)C(=O)c1cc2nc(-c3ccco3)cc(C(F)(F)F)n2n1	13µM*	-8	-29%	·	-30%	?
Cc1ccccc1Cn1ccc(=NCc2ccccc2)cc1	-13%	-98*	1%	i	-1%	26%
C=CCNC(=O)c1ccccc1NC(=O)c1ccc(Cl)c(S(=O)(=O)Nc2cc(C)ccc2C)c1	-10%	-18	52%	i	?	13µM*
CC1=C(C(=O)OCc2ccc3c(c2)OCO3)C(c2ccc(Cl)cc2)NC(=O)N1 (configuration not stated)	-1%	-86*	·	?	?	?
NC(=S)n1[nH]c(-c2ccc([N+](=O)[O-])cc2)c(N=Nc2ccc(Cl)cc2)c1=O	-3%	·	?	?	?	6.3µM*
CCOc1cc(C(=O)Nc2cc3c(cc2N2CCCC2)n(C)c(=O)c(=O)n3C)cc(OCC)c1OCC	50µM*	3	-3%	-15%	-11%	·
O=c1cc(CN2CCN(Cc3ccccc3)CC2)c2ccc(O)c(O)c2o1	?	9	-8%	-17%	-27%	?
Cc1nc2ccccc2n1Cc1ccccc1	1%	-36	-21%	·	·	?
CN(C)C(CNc1ncnc2sc3c(c12)CCCCC3)c1ccco1 (configuration not stated)	?	-68*	?	-9%	-5%	?
CN(C)C(=S)Nc1ccc([N+](=O)[O-])cc1	19%	4	7%	-15%	-7%	4%
NC(Cc1ccc(C(F)(F)F)cc1)c1csc(NC(=O)Nc2ccccc2)n1 (configuration not stated)	·	-28	-24%	?	10µM*	·
COc1ccc(C[C@@H]2C(=O)N[C@H](C)C(=O)N(C)[C@@H]3Cc4ccc(cc4)Oc4cc(ccc4O)C[C@H](C(=O)N[C@@H](C)C(=O)N[C@H](C)C(=O)N2C)N(C)C3=O)cc1	·	·	·	158µM*	0.28µM*	·
CCOC(=O)c1c2c3c(cccc3n(C)c1=O)C(=O)c1ccccc1-2	-33%	-3	-12%	-12%	11%	?
CCOC(=O)[C@H]1[C@H]2COc3ccccc3[C@@H]2N2C(=O)c3cc(OC)ccc3NC(=O)[C@@]12C	0%	-17	-10%	i	?	-3%
Cc1ccc(Cn2c(C3CCCN3c3nc(-c4cc(Cl)c(N)c(Cl)c4)cs3)nc3cc(C(=O)NCCCO)ccc32)cc1 (configuration not stated)	·	-2	0%	?	?	1.4µM*
CC(Sc1nc(-c2ccccc2)cc(C(F)(F)F)n1)C(=O)Nc1sc2c(c1C#N)CCC2 (configuration not stated)	-19%	-5	-29%	·	·	?
CC(C)(C)CN1CCNC(=O)C1CC(=O)N1CCOc2ccccc2C1 (configuration not stated)	40µM*	?	-9%	-4%	4%	7%
COc1cc(C2C(C#N)=C(N)Oc3cc(C)n(CC4CCCO4)c(=O)c32)cc2c1OCO2 (configuration not stated)	45µM*	-9	34%	-21%	-4%	14%
Cc1cc(Nc2c(C)cccc2C)n2nc(C)nc2n1	0%	-15	-2%	·	·	4%
O=C(CCc1ccc(O)c(O)c1)NNC(=S)NCCc1ccccc1	-27%	23	-23%	-10%	-13%	-1%
Cc1cccc(NC(=O)c2nc[nH]c2C(=O)Nc2cc(Br)ccc2F)c1	·	-88*	-17%	-17%	?	·
COc1ccc(-n2c(SCC(=O)Nc3ccc(C(N)=O)cc3)nc3c([nH]c4ccccc43)c2=O)cc1OC	16%	53	-11%	·	·	11µM*
Cn1c(CC(=O)Nc2ccccc2)cc2ccccc21	-2%	43	65%	·	·	7%
Cc1ccc(-c2ccc(C(=O)NCc3ccc(Cl)cc3)o2)c2ccccc12	14µM*	-10	-25%	?	-19%	-5%[8.37 µM]
SMILES	Sm TGR block	HCMV antiviral	FMDV inh	VACV mCherry inh	Vaccinia Venus	HCV inh
N#Cc1c(NC(=S)NC(=O)c2ccccc2)sc2c1CCCCC2	·	·	·	i	-8%	·
Cc1ccc(C)c(N2CCN(C(=O)C3CCN(S(=O)(=O)c4cccc5nsnc45)CC3)CC2)c1	11%	-40	22µM*	-16%	?	?
N#Cc1c(NCCN)nc(NCc2ccccc2)c2c1CCN(Cc1ccccc1)C2	-10%	·	-17%	-8%	-21%	?
CCOCCCn1c(=N)c(C(=O)NC(C)c2ccccc2)cc2c(=O)n3cc(C)ccc3nc21 (configuration not stated)	-2%	-2	19%	-4%	-6%	·
CCOc1ccc(Cl)cc1/C=N/NC(N)=O	·	32	6%	i	-8%	14µM*
CCCCc1ccc(N/C(N)=N/c2nc(C)cc(C)n2)cc1	2%	-97*	25µM*	?	?	-84%
CSC1=Nc2sc3c(c2C2=NCCN12)CC(C)(C)OC3	·	?	-4%	·	·	-26%
CCOc1ccc(NCc2cccn2-c2nnc(N3CCC(C(=O)NCCCN4CCCCC4CC)CC3)s2)cc1 (configuration not stated)	0%	?	-7%	·	·	?
Cc1cccc(N2C(=O)NC(=O)/C(=C/c3ccc([N+](=O)[O-])o3)C2=O)c1	8.9µM*	·	-19%	25%	91%	1%
CC(=O)c1ccccc1C(=O)N1CCCC(C(=O)c2ccc(C(F)(F)F)cc2)C1 (configuration not stated)	40µM*	18	-1%	·	·	-54%
O=C(Nc1ccc(NC(=O)N2CCN(c3ccccc3O)CC2)cc1)N1CCN(c2ccccc2O)CC1	-1%	6	1%	?	-8%	-20%
O=C(CN1CCC(Cc2ccccc2)CC1)NCCc1ccc(F)cc1	6%	12	-24%	-19%	-15%	-7%
Cc1sc2nc(SCC(=O)NCc3ccco3)n(CCc3ccccc3)c(=O)c2c1C	-5%	-68*	0%	·	·	12%
Cn1cc(CC(=O)NCCCN2CCOCC2)c2ccccc21	7%	-1	-9%	·	·	24%
COc1cc(Cl)c(C)cc1NC(=O)CCc1c(C)nc2cc(-c3cccc(F)c3)nn2c1C	-7%	-16	-12%	5%	3%	·
O=C(CSc1nnc(Cc2cccs2)n1Cc1ccco1)Nc1cc(Cl)cc(Cl)c1	35µM*	35	-23%	·	·	?
COC(=O)c1[nH]c2cccc(OC)c2c1NC(=O)CN1CC2(C)CC1CC(C)(C)C2 (configuration not stated)	-1%	-2	-14%	·	-14%	-4%
Cc1ccc2c(c1)c(C)c(C)n2CC(O)Cn1nc(C)c(Br)c1C (configuration not stated)	-1%	-17	-30%	-9%	-24%	-13%
O=C(Nc1ccc(N2CCN(C(=O)c3ccc(Cl)cc3)CC2)cc1)c1cccs1	?	17	-6%	·	·	12%
Cc1c2c(n3c(nc4ccccc43)c1C#N)N(CCN(C)C)CC2	0%	35	-12%	i	0%	11µM*
COc1ccc(CC2C(=O)NC(C)C(=O)N(C)C3C(=O)N(C)C(Cc4ccc(O)c(c4)Oc4ccc(cc4)C3O)C(=O)NC(C)C(=O)NC(C)C(=O)N2C)cc1 (configuration not stated)	·	-98*	?	0.32µM*	0.089µM*	?
NC(=O)c1nn(CC(=O)Nc2cccc(S(=O)(=O)N3CCCC3)c2)c(=O)c2ccccc12	-8%	0	0%	·	·	11µM*
O=C(CCCN1C(=O)/C(=C\c2ccccc2)SC1=S)Nc1cccc(C(=O)O)c1	-2%	-16	-2%	i	2%	5%
